Test results published in PubChem BioAssay AID1159580 (chemical genetic matrix, 2015).
Where “and” joins values, the source holds several entries; their conditions need not be identical. Equal entries are not always repeated. Hit rate of the full screen: of about 5,500 compounds, about 2,000 (36%) were called active. Another 18% or so got no clear call; they are omitted. Cut-off read from the data, not from the text of the source: active = normalized growth mostly below about 0.91 (no sharp cut-off); inconclusive = no clear call, values can overlap the other calls; inactive = mostly above about 0.92. This is one part of the list.

Experiment: chemical genetic growth profiling, strain panel (AID 1159580);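 note: tested at 20 µM; growth read once vehicle control cultures reached saturation at 30 °C; 1 = growth at the plate median or of vehicle wells; lower values mean less growth of the strain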
Settings: S. cerevisiae deletion strains, growth OD

Measured: normalized growth

O=C(CCBr)N1CCN(C(=O)CCBr)CC1
inactive: locus YAL013W, strain DEP1, active compounds read low 1 | locus YAL021C, strain ccr4, active compounds read low 1.02 | locus YAL026C, strain drs2, active compounds read low 1.01 | locus YAL030W, strain snc1, active compounds read low 1.02 | locus YBL061C, strain skt5, active compounds read low 1.02 | locus YBR009C, strain hhf1, active compounds read low 1.02 | locus YBR021W, strain FUR4, active compounds read low 0.998 | locus YBR023C, strain chs3, active compounds read low 1.03 | locus YBR171W, strain sec66, active compounds read low 1.04 | locus YBR229C, strain ROT2, active compounds read low 1 | locus YBR231C, strain swc5, active compounds read low 1.02 | locus YBR279W, strain paf1, active compounds read low 1.02 | locus YCL011C, strain gbp2, active compounds read low 1.02 | locus YCL016C, strain dcc1, active compounds read low 1.02 | locus YCL029C, strain bik1, active compounds read low 1 | locus YCL061C, strain MRC1, active compounds read low 1.01 | locus YCL069W, strain vba3, active compounds read low 1.02 | locus YCR088W, strain abp1, active compounds read low 1.01 | locus YDL005C, strain med2, active compounds read low 1.02 | locus YDL035C, strain GPR1, active compounds read low 1.01 | locus YDL040C, strain nat1, active compounds read low 1.02 | locus YDL074C, strain BRE1, active compounds read low 1 | locus YDL101C, strain DUN1, active compounds read low 1.01 | locus YDL134C, strain PPH21, active compounds read low 1.01 | locus YDL185W, strain tfp1, active compounds read low 0.988 | locus YDL192W, strain arf1, active compounds read low 1.01 | locus YDR001C, strain nth1, active compounds read low 1.01 | locus YDR069C, strain doa4, active compounds read low 1.02 | locus YDR101C, strain arx1, active compounds read low 1.01 | locus YDR137W, strain rgp1, active compounds read low 1.05 | locus YDR159W, strain sac3, active compounds read low 1.01 | locus YDR162C, strain NBP2, active compounds read low 1.01 | locus YDR195W, strain ref2 1.02 | locus YDR297W, strain sur2, active compounds read low 1.02 | locus YDR318W, strain mcm21, active compounds read low 0.996 | locus YDR334W, strain swr1, active compounds read low 1.02 | locus YDR335W, strain msn5, active compounds read low 1.02 | locus YDR388W, active compounds read low 0.995 | locus YDR392W, strain spt3, active compounds read low 1.03 | locus YDR502C, strain sam2, active compounds read low 0.998 | locus YEL003W, strain gim4, active compounds read low 1.02 | locus YEL037C, strain rad23, active compounds read low 1.01 | locus YEL061C, strain CIN8 (second series), active compounds read low 1.02 | locus YEL061C, strain CIN8, active compounds read low 1 | locus YER015W, strain faa2, active compounds read low 1.02 | locus YER016W, strain bim1, active compounds read low 1.02 | locus YER110C, active compounds read low 0.993 | locus YER111C, strain swi4, active compounds read low 1.02 | locus YER155C, strain BEM2 (second series), active compounds read low 1.02 | locus YER155C, strain BEM2, active compounds read low 1.01 | locus YER167W, strain BCK2, active compounds read low 1.01 | locus YFR010W, strain ubp6, active compounds read low 1.01 | locus YGL078C, strain dbp3, active compounds read low 0.995 | locus YGL086W, strain mad1, active compounds read low 0.991 | locus YGL167C, strain pmr1, active compounds read low 1.02 | locus YGL173C, strain kem1, active compounds read low 1.02 | locus YGL227W, strain vid30, active compounds read low 1.02 | locus YGL240W, strain doc1, active compounds read low 1.02 | locus YGL248W, strain PDE1, active compounds read low 1 | locus YGL253W, strain hxk2, active compounds read low 1 | locus YGR135W, strain pre9, active compounds read low 0.99 | locus YGR229C, strain SMI1, active compounds read low 0.99 | locus YGR252W, strain gcn5, active compounds read low 0.934 | locus YHR013C, strain ard1, active compounds read low 1.04 | locus YHR027C, strain rpn1, active compounds read low 1.01 | locus YHR030C, strain SLT2, active compounds read low 1.01 and 1 | locus YHR079C, strain IRE1 (second series), active compounds read low 0.995 | locus YHR079C, strain IRE1, active compounds read low 0.997 | locus YHR094C, strain hxt1, active compounds read low 0.996 | locus YHR129C, strain ARP1, active compounds read low 1.01 | locus YHR142W, strain chs7, active compounds read low 1.02 | locus YHR200W, strain rpn10, active compounds read low 0.994 | locus YIL066C, strain RNR3, active compounds read low 1.02 | locus YIL073C, strain SPO22, active compounds read low 1.04 | locus YIL125W, strain kgd1, active compounds read low 0.987 | locus YIR030C, strain dcg1, active compounds read low 1 | locus YJL092W, strain hpr5, active compounds read low 1.01 | locus YJL095W, strain BCK1 (second series), active compounds read low 1.01 | locus YJL095W, strain BCK1, active compounds read low 1.01 and 0.998 | locus YJL115W, strain asf1, active compounds read low 1 | locus YJL129C, strain trk1, active compounds read low 1.02 | locus YJL134W, strain LCB3, active compounds read low 1.01 | locus YJL154C, strain vps35, active compounds read low 1.02 | locus YJL164C, strain tpk1, active compounds read low 1.02 | locus YJL166W, strain qcr8, active compounds read low 1.02 | locus YJL168C, strain set2, active compounds read low 0.998 | locus YJL187C, strain SWE1 (second series), active compounds read low 1.02 | locus YJL187C, strain SWE1, active compounds read low 1.02 | locus YJR043C, strain POL32, active compounds read low 1.01
